Results reported in PubChem BioAssay (Tox21).
Inconclusive results are not listed. Entries that show only a call come without a potency. A structure can be active in one record and inactive in another. Calls of active or inactive are those of the source. Unless noted, calls come from the whole dose curve; as a rule, active = well fitted curve in the direction sought with a large enough effect in the repeat runs; inconclusive = weak or mixed curves; inactive = no such curve, though single readings can be large; an effect the other way counts as inactive or inconclusive.

Experiments:
[1] = target: Thyrotropin-releasing hormone receptor (Homo sapiens) (UniProt P34981); experiment: qHTS assay to identify small molecule agonists of the thyrotropin-releasing hormone receptor (TRHR) signaling pathway (AID 1346891; calls by dose curve;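 note: HEK293 cells expressing TRHR with calcium dye readout; series mostly up to about 58 µM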)
Sequence of Thyrotropin-releasing hormone receptor (Homo sapiens) (P34981 whole entry, looked up): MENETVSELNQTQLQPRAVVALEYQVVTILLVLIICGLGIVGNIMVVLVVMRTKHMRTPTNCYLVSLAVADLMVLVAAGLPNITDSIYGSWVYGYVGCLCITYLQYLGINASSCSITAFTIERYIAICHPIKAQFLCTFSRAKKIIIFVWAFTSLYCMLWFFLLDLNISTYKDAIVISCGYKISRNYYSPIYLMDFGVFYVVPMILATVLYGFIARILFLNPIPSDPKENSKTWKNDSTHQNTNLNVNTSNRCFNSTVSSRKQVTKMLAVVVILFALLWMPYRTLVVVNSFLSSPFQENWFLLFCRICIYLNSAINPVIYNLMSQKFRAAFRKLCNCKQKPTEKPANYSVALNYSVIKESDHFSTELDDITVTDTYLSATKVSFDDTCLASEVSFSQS
Outline: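 Cells: TRHR-Hek293, seeded and incubated 18 h. Dye loading: 2 h at 37 °C. Compound added from DMSO stock by pin tool. Read-out: kinetic calcium fluorescence over 3 min.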

[2] = Human pregnane X receptor (PXR) small molecule agonists, qHTS cell viability counter screen (AID 1346977); note: nearly all actives have a fitted effect of over 50% in size; note: potency is the fitted concentration of half-maximal effect
Outline: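 Cytotoxicity counter screen run in the same wells as the PXR luciferase assay, using PXR-Luc HepG2 cells in charcoal-stripped serum medium. Viability: CellTiter-Fluor fluorescence after 24hr compound treatment.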

[3] = Caspase-3/7 induction in HepG2 cells by small molecules, qHTS assay (AID 1346978); note: nearly all actives have a fitted effect of over 15% in size
Outline: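 Caspase-3/7 induction was measured by Caspase-Glo 3/7 luminescence (30 min, room temperature) after a 17 hr compound exposure of wild-type HepG2 cells seeded at 2,000 per well and pre-incubated 5 hr.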

[4] = Caspase-3/7 induction in CHO-K1 cells by small molecules, qHTS cell viability counter screen (AID 1346979); note: nearly all actives have a fitted effect of over 35% in size; note: potency is the fitted concentration of half-maximal effect
Outline: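 Cytotoxicity counter screen run in parallel with the caspase-3/7 assay: CHO-K1 cells, 16hr compound treatment at 37C, then CellTiter-Fluor for 1hr before fluorescence reading.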

[5] = Caspase-3/7 induction in CHO-K1 cells by small molecules, qHTS assay (AID 1346980); note: nearly all actives have a fitted effect of over 15% in size
Outline: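 Luminescent Caspase-Glo 3/7 read (30min, room temperature) quantified apoptosis induction. Cells were wild-type CHO-K1, treated with compound for 17hr at 37 C and 5% CO2.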

[6] = Caspase-3/7 induction in HepG2 cells by small molecules, qHTS cell viability counter screen (AID 1346981); note: nearly all actives have a fitted effect of over 30% in size; note: potency is the fitted concentration of half-maximal effect
Outline: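 Wild-type HepG2 cells (2,000/well) were allowed to settle for 5 hr at 37 C, 5% CO2, then dosed with compounds in DMSO by pin transfer. After 16 hr at 37 C, CellTiter-Fluor was added and fluorescence read 1 hr later.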

[7] = target: Nuclear receptor subfamily 1 group I member 2 (Homo sapiens) (UniProt O75469); experiment: Human pregnane X receptor (PXR) small molecule agonists, qHTS assay (AID 1346982); note: nearly all actives have a fitted effect of over 35% in size; note: potency is the fitted concentration of half-maximal effect
Sequence of Nuclear receptor subfamily 1 group I member 2 (Homo sapiens) (O75469 whole entry, looked up): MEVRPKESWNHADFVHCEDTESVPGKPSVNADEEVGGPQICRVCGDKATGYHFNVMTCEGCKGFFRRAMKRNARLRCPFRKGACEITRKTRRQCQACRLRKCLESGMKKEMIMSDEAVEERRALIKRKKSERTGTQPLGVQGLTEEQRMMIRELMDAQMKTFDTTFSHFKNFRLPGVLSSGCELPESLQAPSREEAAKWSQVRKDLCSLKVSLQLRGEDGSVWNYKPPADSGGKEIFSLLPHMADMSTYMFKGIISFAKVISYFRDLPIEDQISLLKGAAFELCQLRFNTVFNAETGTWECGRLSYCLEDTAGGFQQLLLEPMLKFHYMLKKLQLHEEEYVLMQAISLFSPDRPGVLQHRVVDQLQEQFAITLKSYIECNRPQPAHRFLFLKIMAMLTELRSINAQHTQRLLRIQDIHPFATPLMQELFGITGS
Outline: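 PXR-Luc HepG2 cells (CYP3A4 promoter-driven luciferase) were seeded in medium with 5% charcoal-stripped FBS, left 5 hr at 37 C, then exposed to compounds in DMSO for 24 hr. Luminescence was read after ONE-Glo addition.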

For O=C1c2ccccc2C(=O)c2c(O)c(O)cc(O)c21, the Potency [1] was “inactive”, the Potency [2] was 54.5 µM (active) and the Potency [3] was “inactive”. For the same compound, the Potency [4] was 48.6 µM (active), the Potency [5] was “inactive” and the Potency [6] was 54.5 µM (active). The Potency [7] was “inactive”.
In the case of CCOC(=O)C1=C(C)NC(C)=C(C(=O)OC)C1c1cccc(Cl)c1Cl (centres undefined), the Potency [1] is reported as “inactive”, the Potency [2] is reported as “inactive” and the Potency [3] is reported as “inactive”. For the same compound, the Potency [4] was 13.3 µM (active), the Potency [5] was “inactive” and the Potency [6] was “inactive”.
With Cc1ccc(CO)cc1 the Potency [1] was “inactive”, the Potency [2] was “inactive” and the Potency [3] was “inactive”. The Potency [4] was “inactive”, the Potency [5] was “inactive” and the Potency [6] was “inactive”. For the same compound, the Potency [7] was “inactive”.
For Cc1ccccc1S, the Potency [1] was “inactive”, the Potency [2] was “inactive” and the Potency [3] was “inactive”. For the same compound, the Potency [4] was “inactive”, the Potency [5] was “inactive” and the Potency [6] was “inactive”.
For O=[N+]([O-])c1ccc(Nc2ccc(Nc3ccccc3)c(S(=O)(=O)O)c2)c([N+](=O)[O-])c1, the Potency [1] was “inactive”, the Potency [2] was 68.6 µM (active) and the Potency [3] was “inactive”. For the same compound, the Potency [4] was 54.5 µM (active), the Potency [5] was “inactive” and the Potency [6] was 61.1 µM (active).
With COc1ccc(OC(=O)N(CC(=O)O)Cc2ccc(OCCc3nc(-c4ccccc4)oc3C)cc2)cc1 the Potency [1] was “inactive”, the Potency [2] was “inactive” and the Potency [3] was “inactive”. For the same compound, the Potency [4] was “inactive”, the Potency [5] was “inactive” and the Potency [6] was “inactive”. For the same compound, the Potency [7] was “inactive”.
In the case of O=C(O)CCCCCCCCCCCBr, the Potency [1] is reported as “inactive”, the Potency [2] is reported as “inactive” and the Potency [3] is reported as “inactive”. The Potency [4] was “inactive”, the Potency [5] was “inactive” and the Potency [6] was “inactive”. For the same compound, the Potency [7] was “inactive”.
For CC=C(Cl)Cl, the Potency [1] was “inactive”, the Potency [2] was “inactive” and the Potency [3] was “inactive”. The Potency [4] was “inactive”, the Potency [5] was “inactive” and the Potency [6] was “inactive”.
In the case of CCCCCCCCCI, the Potency [1] is reported as “inactive”, the Potency [2] is reported as “inactive” and the Potency [3] is reported as “inactive”. For the same compound, the Potency [4] was “inactive”, the Potency [5] was “inactive” and the Potency [6] was “inactive”. The Potency [7] was “inactive”.
With O=C1Cc2cc(Cl)ccc2N1 the Potency [1] was “inactive”, the Potency [2] was “inactive” and the Potency [3] was “inactive”. The Potency [4] was “inactive”, the Potency [5] was “inactive” and the Potency [6] was “inactive”. For the same compound, the Potency [7] was “inactive”.
In the case of CC(O)c1ccccc1 (centres undefined), the Potency [1] is reported as “inactive”, the Potency [2] is reported as “inactive” and the Potency [3] is reported as “inactive”. For the same compound, the Potency [4] was “inactive”, the Potency [5] was “inactive” and the Potency [6] was “inactive”. For the same compound, the Potency [7] was “inactive”.
With CCC1NC(=O)c2cc(S(N)(=O)=O)c(Cl)cc2N1 (centres undefined) the Potency [1] was “inactive”, the Potency [2] was “inactive” and the Potency [3] was “inactive”. For the same compound, the Potency [4] was “inactive”, the Potency [5] was “inactive” and the Potency [6] was “inactive”.
In the case of Cc1cc(O)ccc1O, the Potency [1] is reported as “inactive”, the Potency [2] is reported as “inactive” and the Potency [3] is reported as “inactive”. The Potency [4] was 31 µM (active) and the Potency [5] was “inactive”.
For C=COCC(C)C, the Potency [1] was “inactive”, the Potency [2] was “inactive” and the Potency [3] was “inactive”. The Potency [4] was “inactive”, the Potency [5] was “inactive” and the Potency [6] was “inactive”. The Potency [7] was “inactive”.
In the case of Cc1ccc(C(C)(C)O)cc1, the Potency [1] is reported as “inactive”, the Potency [2] is reported as “inactive” and the Potency [3] is reported as “inactive”. The Potency [4] was “inactive”, the Potency [5] was “inactive” and the Potency [6] was “inactive”. For the same compound, the Potency [7] was “inactive”.
For CCC(C)(C)OC, the Potency [1] was “inactive”, the Potency [2] was “inactive” and the Potency [3] was “inactive”. For the same compound, the Potency [4] was “inactive”, the Potency [5] was “inactive” and the Potency [6] was “inactive”. For the same compound, the Potency [7] was “inactive”.
For CCC(OCCCOC)OC(C)=O (centres undefined), the Potency [1] was “inactive”, the Potency [2] was “inactive” and the Potency [3] was “inactive”. For the same compound, the Potency [4] was “inactive”, the Potency [5] was “inactive” and the Potency [6] was “inactive”. The Potency [7] was “inactive”.
For COC(=O)CS, the Potency [1] was “inactive”, the Potency [2] was “inactive” and the Potency [3] was “inactive”. The Potency [4] was “inactive”, the Potency [5] was “inactive” and the Potency [6] was “inactive”. The Potency [7] was “inactive”.
For CCOC(=O)/C=C/C(=O)OCC, the Potency [1] was “inactive”, the Potency [2] was “inactive” and the Potency [3] was “inactive”. For the same compound, the Potency [4] was “inactive”, the Potency [5] was “inactive” and the Potency [6] was “inactive”. The Potency [7] was “inactive”.
With O=C(OC(=O)c1ccccc1)c1ccccc1 the Potency [1] was “inactive”, the Potency [2] was “inactive” and the Potency [3] was “inactive”. The Potency [4] was “inactive”, the Potency [5] was “inactive” and the Potency [6] was “inactive”. The Potency [7] was “inactive”.
With C1COC1 the Potency [1] was “inactive”, the Potency [2] was “inactive” and the Potency [3] was “inactive”. For the same compound, the Potency [4] was “inactive”, the Potency [5] was “inactive” and the Potency [6] was “inactive”. The Potency [7] was “inactive”.
For C=C1CCC2CC1C2(C)C (centres undefined), the Potency [1] was “inactive”, the Potency [2] was “inactive” and the Potency [3] was “inactive”. For the same compound, the Potency [4] was “inactive”, the Potency [5] was “inactive” and the Potency [6] was “inactive”. For the same compound, the Potency [7] was “inactive”.
With Cc1cc(=O)c2c(O)c3c(O)cc(=O)c4c3c3c(cc(O)c1c23)C(C)(C)C=4O the activation [1] was 12.7% [at 11.8 µM] (inactive), the Potency [2] was 0.73 µM (active) and the caspase activation [3] was -2.97% [at 19 µM] (inactive). The Potency [4] was 2.59 µM (active) and the caspase-3/7 activation [5] was -1.78% [at 19 µM] (inactive).
In the case of CC/C=C1/OC(=O)c2ccccc21, the Potency [1] is reported as “inactive”, the Potency [2] is reported as “inactive” and the Potency [3] is reported as “inactive”. The Potency [4] was “inactive”, the Potency [5] was “inactive” and the Potency [6] was “inactive”. The Potency [7] was “inactive”.
In the case of O=C(Cn1ccnc1[N+](=O)[O-])NCCO, the Potency [1] is reported as “inactive”, the Potency [2] is reported as “inactive” and the Potency [3] is reported as “inactive”. For the same compound, the Potency [4] was “inactive”, the Potency [5] was “inactive” and the Potency [6] was “inactive”. The Potency [7] was “inactive”.
With c1ccc2c(c1)CCc1ccccc1N2 the Potency [1] was “inactive”, the Potency [2] was “inactive” and the Potency [3] was “inactive”. The Potency [4] was “inactive”, the Potency [5] was “inactive” and the Potency [6] was “inactive”. For the same compound, the Potency [7] was 61.4 µM (active) and inactive.
For CCC(=O)OC, the Potency [1] was “inactive”, the Potency [2] was “inactive” and the Potency [3] was “inactive”. The Potency [4] was “inactive”, the Potency [5] was “inactive” and the Potency [6] was “inactive”. The Potency [7] was “inactive”.
In the case of CCC(C)COC(=O)CC(C)C (centres undefined), the Potency [1] is reported as “inactive”, the Potency [2] is reported as “inactive” and the Potency [3] is reported as “inactive”. For the same compound, the Potency [4] was “inactive”, the Potency [5] was “inactive” and the Potency [6] was “inactive”. The Potency [7] was “inactive”.
In the case of CC1(C)S[C@@H]2[C@H](NC(=O)C(c3ccccc3)S(=O)(=O)O)C(=O)N2[C@H]1C(=O)O (some centres undefined), the Potency [1] is reported as “inactive”, the Potency [2] is reported as “inactive” and the Potency [3] is reported as “inactive”. For the same compound, the Potency [4] was “inactive”, the Potency [5] was “inactive” and the Potency [6] was “inactive”. The Potency [7] was “inactive”.
